Assay results published in PubChem BioAssay (EPA / NIEHS).
Inconclusive results are not listed. The source made the active and inactive calls. The calls were made as follows: active = hit-call score of the fitted dose curve at least 0.9, where 1 is the maximum; inconclusive = response in the unintended direction; inactive = score below 0.9.

Legend:
[1] = target: D(1A) dopamine receptor (Homo sapiens) (UniProt P21728); assay: NVS_GPCR_hDRD1: NovaScreen (NVS) G Protein-Coupled Receptor Assay for human Dopamine Receptor D1 (DRD1) (AID 2283269)
Sequence of D(1A) dopamine receptor (Homo sapiens) (P21728 whole entry, looked up): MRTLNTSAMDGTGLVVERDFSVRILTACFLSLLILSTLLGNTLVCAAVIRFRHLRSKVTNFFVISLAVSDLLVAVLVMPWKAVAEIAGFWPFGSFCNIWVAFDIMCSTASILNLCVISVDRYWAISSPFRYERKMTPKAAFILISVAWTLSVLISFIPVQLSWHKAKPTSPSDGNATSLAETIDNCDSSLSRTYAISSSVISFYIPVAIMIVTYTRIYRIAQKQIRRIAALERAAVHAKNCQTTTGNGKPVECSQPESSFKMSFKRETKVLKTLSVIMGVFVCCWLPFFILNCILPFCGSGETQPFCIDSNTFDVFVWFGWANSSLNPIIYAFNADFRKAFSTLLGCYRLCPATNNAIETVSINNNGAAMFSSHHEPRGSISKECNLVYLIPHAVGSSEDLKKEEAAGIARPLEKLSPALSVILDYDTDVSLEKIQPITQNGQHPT
Summary of the method: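 HEK293-derived receptor preparation; radioligand competitive displacement; 1 h; filtration + scintillation counting. DMSO = negative control/baseline. Primary: 25 uM, duplicate; secondary: concentration–response for actives.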

[2] = target: human Neurokinin, NK2 Receptor, TACR2 (gene 6865) (UniProt P21452); assay: NVS_GPCR_hNK2: NovaScreen (NVS) G Protein-Coupled Receptor Assay for human Neurokinin, NK2 Receptor (AID 2283278);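 also: actives reduce bound radioligand signal relative to DMSO baseline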
Sequence of human Neurokinin, NK2 Receptor, TACR2 (gene 6865) (P21452 whole entry, looked up): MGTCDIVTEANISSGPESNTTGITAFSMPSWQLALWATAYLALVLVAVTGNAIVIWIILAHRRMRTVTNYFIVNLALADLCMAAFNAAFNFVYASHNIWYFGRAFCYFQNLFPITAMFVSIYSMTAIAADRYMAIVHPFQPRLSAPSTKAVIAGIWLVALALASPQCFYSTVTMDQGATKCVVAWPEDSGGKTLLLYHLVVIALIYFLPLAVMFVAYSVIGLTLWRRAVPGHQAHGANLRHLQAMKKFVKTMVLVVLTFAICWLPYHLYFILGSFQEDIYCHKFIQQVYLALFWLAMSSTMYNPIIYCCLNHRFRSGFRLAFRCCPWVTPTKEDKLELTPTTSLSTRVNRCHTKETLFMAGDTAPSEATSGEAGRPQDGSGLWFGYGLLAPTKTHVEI
Summary of the method: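 Filter-based scintillation counting measured radioligand bound to receptor extracted from CHO cells, 4 hours after compound addition. Chemicals screened first at 25 uM in duplicate, with actives retested in concentration series relative to DMSO.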

[3] = target: Muscarinic acetylcholine receptor M2 (Homo sapiens) (UniProt P08172); assay: NVS_GPCR_hM2: NovaScreen (NVS) G Protein-Coupled Receptor Assay for human Muscarinic, M2 Receptor (AID 2283273)
Sequence of Muscarinic acetylcholine receptor M2 (Homo sapiens) (P08172 whole entry, looked up): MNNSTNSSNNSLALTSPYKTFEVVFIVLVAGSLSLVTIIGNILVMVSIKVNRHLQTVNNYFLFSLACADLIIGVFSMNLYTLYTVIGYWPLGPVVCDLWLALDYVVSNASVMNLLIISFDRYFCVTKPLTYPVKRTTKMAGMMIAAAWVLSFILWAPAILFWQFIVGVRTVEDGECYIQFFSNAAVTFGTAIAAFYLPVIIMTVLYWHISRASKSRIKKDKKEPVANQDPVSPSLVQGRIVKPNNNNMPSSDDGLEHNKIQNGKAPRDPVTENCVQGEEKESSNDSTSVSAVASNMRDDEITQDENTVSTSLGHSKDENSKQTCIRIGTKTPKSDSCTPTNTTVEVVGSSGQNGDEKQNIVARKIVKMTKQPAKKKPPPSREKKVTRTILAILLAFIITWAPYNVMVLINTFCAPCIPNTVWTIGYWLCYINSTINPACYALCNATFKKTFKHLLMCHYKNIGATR
Summary of the method: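 Filter-based radiodetection read bound radioligand 1 h after dosing CHO-derived membrane protein. Single-concentration duplicates (25 uM) first, then concentration-response for actives; signal loss versus DMSO scored.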

[4] = target: human Adrenergic, Beta 3 Receptor (Adrb3), ADRB3 (gene 155) (UniProt P13945); assay: NVS_GPCR_hAdrb3: NovaScreen (NVS) G Protein-Coupled Receptor Assay for human Adrenergic, Beta 3 Receptor (Adrb3) (AID 2283262)
Sequence of human Adrenergic, Beta 3 Receptor (Adrb3), ADRB3 (gene 155) (P13945 whole entry, looked up): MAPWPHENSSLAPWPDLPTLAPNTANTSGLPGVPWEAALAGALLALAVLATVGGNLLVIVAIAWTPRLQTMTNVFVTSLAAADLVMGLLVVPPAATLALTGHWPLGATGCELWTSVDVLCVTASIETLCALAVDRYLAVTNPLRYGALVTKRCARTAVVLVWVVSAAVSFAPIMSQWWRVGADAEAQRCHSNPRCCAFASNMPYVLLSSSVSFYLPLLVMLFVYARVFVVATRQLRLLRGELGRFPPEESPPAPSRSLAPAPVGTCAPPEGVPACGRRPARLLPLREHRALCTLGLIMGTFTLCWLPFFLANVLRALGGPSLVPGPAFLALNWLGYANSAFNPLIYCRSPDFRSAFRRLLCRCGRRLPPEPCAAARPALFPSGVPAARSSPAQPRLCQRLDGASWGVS
Summary of the method: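 A cell-free filter binding assay read by scintillation counting, with displacement of a specific radioligand measured after 1 hour. The receptor source was SK-N-MC extracts (cells pretreated with isoproterenol and 8-bromo-cAMP). Compounds were first tested at 25 uM in duplicate and then in concentration series.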

**Q.** Which AC50 [1] does the source give for `N#CCCC(Br)(C#N)CBr` (stereo not drawn) here?
**A.** Its AC50 is 11 µM (active).

**Q.** Which outcome [2] does the source give for `CCN(N=O)C(N)=O` here?
**A.** The outcome was “inactive”.

**Q.** `c1ccc2sc(SNC3CCCCC3)nc2c1` was tested. Which AC50 [2] did it give?
**A.** The AC50 was 0.0784 µM (active).

**Q.** `CCCCCCCCCCBr` was tested. Which outcome [1] did it give?
**A.** The outcome was “inactive”.

**Q.** Which outcome [1] does the source give for `CC(C=O)Cc1ccc2c(c1)OCO2` (stereo not drawn) here?
**A.** Its outcome is “inactive”.

**Q.** With `O=[N+]([O-])c1ccc(Nc2ccccc2)cc1` as the compound, how does the AC50 [1] read?
**A.** Its AC50 is 8.91 µM (active).

**Q.** Which AC50 [1] does the source give for `[Cl][Sn]([c]1ccccc1)([c]1ccccc1)[c]1ccccc1` here?
**A.** The AC50 was 0.6 µM (active).

**Q.** And the AC50 [2]?
**A.** The AC50 was 2.13 µM (active).

**Q.** With `CCCCCCCCCCCCN(C)C` as the compound, how does the outcome [1] read?
**A.** The outcome was “inactive”.

**Q.** What about the AC50 [3] of the same compound?
**A.** The AC50 was 22.6 µM (active).

**Q.** `O=S(=O)(C(Cl)(Cl)Cl)C(Cl)(Cl)Cl` was tested. Which AC50 [1] did it give?
**A.** Its AC50 is 13.8 µM (active).

**Q.** For `Oc1ccc(Cc2ccc(O)cc2)cc1`, which outcome [1] is on record?
**A.** Its outcome is “inactive”.

**Q.** `OCCN(CCO)CCO` was tested. Which outcome [3] did it give?
**A.** The outcome was “inactive”.

**Q.** What does the source list for `O=C1C=CC(=O)c2ccccc21`?
**A.** AC50 [1]: 4.98 µM (active); AC50 [2]: 1.1 µM (active)

**Q.** Which results are given for `Cc1ccc(OP(=O)(Oc2ccc(C)cc2C)Oc2ccc(C)cc2C)c(C)c1`?
**A.** AC50 [1]: 14.3 µM (active); AC50 [2]: 8.63 µM (active)

**Q.** For `N#Cc1ccccc1N`, which outcome [1] is on record?
**A.** Its outcome is “inactive”.

**Q.** `CCOC(=O)CCN(SN(C)C(=O)Oc1cccc2c1OC(C)(C)C2)C(C)C` was tested. Which outcome [2] did it give?
**A.** Its outcome is “inactive”.

**Q.** With `BrCCCCBr` as the compound, how does the outcome [3] read?
**A.** The outcome was “inactive”.

**Q.** What does the source list for `Nc1ccc(N)cc1`?
**A.** AC50 [3]: 9.36 µM (active); AC50 [2]: 5.13 µM (active)

**Q.** How did the outcome [4] turn out when `O=C(O)C1(c2ccc3c(c2)OC[C@H](Cc2ccc(-c4ccccc4)cc2)[C@H]3O)CCCC1` was run?
**A.** Its outcome is “inactive”.

**Q.** For `CC(C)(C)c1cc([N+](=O)[O-])cc(C(C)(C)C)c1O`, which outcome [1] is on record?
**A.** Its outcome is “inactive”.

**Q.** How did the outcome [2] turn out when `CCOC(=O)C(SP(=S)(OC)OC)c1ccccc1` (stereo not drawn) was run?
**A.** Its outcome is “inactive”.

**Q.** With `Brc1c(Br)c(Br)c(Oc2c(Br)c(Br)c(Br)c(Br)c2Br)c(Br)c1Br` as the compound, how does the outcome [1] read?
**A.** The outcome was “inactive”.

**Q.** What does the source list for `OC(Cc1ccccc1Cl)(Cn1[nH]cnc1=S)C1(Cl)CC1` (stereo not drawn)?
**A.** outcome [1]: inactive; AC50 [2]: 15.3 µM (active)
